High-throughput results as filed in PubChem BioAssay.
Shown are actives, neighbours in structure and some others; about 21% of the full set was active somewhere.
Cycloheximide cs – counter-screen hit for Shiga toxin inhibitors, cycloheximide. cell reporter, cycloheximide protein synthesis inhibition counterscreen. max response, %. actives 12% (n = 300,000); in the data active = max response mostly above about 13%, no sharp cut-off; inactive = mostly below about 14%; also: read at 38.3 µM for the half of the compounds with a filed dose
Pf growth 96h – P. falciparum growth inhibition at 96 hour, primary screen for plastid delayed-death inhibitors | P. falciparum luciferase reporter growth, 96 h | Potency, µM (top dose mostly 28.7 µM), most hits filed as inhibitors | actives 6.9% (n = 320,000) | AID 504834; active = well fitted inhibition curve with a large enough effect; inconclusive = small, poorly fitted or top-dose-only effect, or another doubt; inactive = no such curve, though single readings can be large or run the other way
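P. falciparum expressing integrated firefly luciferase grown in erythrocytes (2% hematocrit, 0.05% parasitemia final) with compounds for 96 hours at 37 C, 5% CO2. Growth inhibition read as loss of luminescence after adding luciferase detection reagent.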
Shiga toxin inh – inhibitors of Shiga toxin in Vero cells; Vero cells, Shiga toxin protein synthesis inhibition reporter; inhibition, % at 38.7 µM; actives 9.2% (n = 290,000); in the data active = inhibition mostly above about 28%, no sharp cut-off; inactive = mostly below about 43%
SARS PLpro yeast – SARS-CoV PLP inhibition in yeast | AID 485353 | S. cerevisiae expressing SARS-CoV PLpro, growth rescue | Potency, µM (titrated, usually from 32.9 µM), most hits filed as activators | actives 0.19% (n = 330,000); also: nearly all actives have a fitted effect of over 55% in size
NS1 inh – influenza NS1 inhibition. Potency, µM (highest dose often 46.1 µM). AID 2326. actives 0.4% (n = 270,000); also: actives are rising curves; nearly all actives have a fitted effect of over 50% in size
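Compounds were scored for reversing the slow growth caused by influenza A NS1 in S. cerevisiae, measured by optical density at 600 nm. Assay medium contained 2% galactose at pH 6.0; NS1-free yeast of the same strain were the positive control.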
Pf growth 48h – inhibits P. falciparum growth in the first generation, 48 h; P. falciparum luciferase growth in erythrocytes, 48 h; actives 5.9% (n = 310,000); Potency, µM (series often up to 28.7 µM), most hits filed as inhibitors; active = well fitted inhibition curve with a large enough effect; inconclusive = small, poorly fitted or top-dose-only effect, or another doubt; inactive = no such curve, though single readings can be large or run the other way
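Read-out is firefly luciferase luminescence from an integrated reporter in P. falciparum, so falling signal marks reduced parasite growth. Infected erythrocytes were at 2% hematocrit and 0.1% parasitemia (final) in Albumax-supplemented RPMI 1640.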
Large screens that a line does not name were inactive. Unless noted, calls follow the shape of the full dose curve.

O=S(=O)(c1ccccc1F)N1CCN(c2nc3ccccc3s2)CC1	none
Cc1nc(Nc2ccc(O)cc2)c2c3c(sc2n1)CCCC3	Pf growth 96h inconclusive, Pf growth 48h 14.7µM
CCOC(=O)N1CCC(Nc2c(NCCN3CCN(Cc4ccccc4)CC3)c(=O)c2=O)CC1	none
Cc1ccc(S(=O)(=O)c2cnc(-c3ccccc3)nc2N2CCCCC2)cc1	Pf growth 48h 13µM
O=C(NCc1ccc(F)cc1)c1ccc(CS(=O)Cc2ccccc2Cl)o1 (stereo not given)	none
CC(C)CNc1c(N)c(=O)oc2ccccc12	Pf growth 48h inconclusive (no result: Pf growth 96h)
CCOc1cc(/C=N\NC(=O)c2ccc(NC(=O)C(C)(C)C)cc2)ccc1OC(=O)c1ccc(OC)cc1	none (no result: Pf growth 48h)
COc1ccc(Br)cc1C(=O)Nc1ccc(O)cc1	Cycloheximide cs 17.3, Shiga toxin inh 41.1 (no result: Pf growth 96h)
Cc1cc(C)n2nc(SCCOc3ccccc3F)nc2n1	Cycloheximide cs 25.8, Shiga toxin inh 113.9 (no result: NS1 inh)
COc1cc(C(=O)NCC2CCCO2)ccc1OCc1ccccc1Cl (stereo not given)	Cycloheximide cs 16, Pf growth 48h inconclusive
COc1ccc(/C=c2\s/c(=C\C(=O)C(C)(C)C)[nH]c2=O)cc1O	Cycloheximide cs 14.5, Pf growth 96h 4.15µM, Pf growth 48h inconclusive
COc1ccc2ccccc2c1/C=N/NC(=O)c1ccccc1F	Cycloheximide cs 11, Pf growth 96h inconclusive
Clc1ccc2c(c1)nc1n2CCCC1	none
CCOc1ccc(CCNC(=O)COC(=O)c2cc(=O)[nH]c3ccccc23)cc1OCC	none (no result: Cycloheximide cs, Shiga toxin inh, NS1 inh)
CC(=O)c1ccccc1Oc1nc(CN2CCOCC2)nc2scc(-c3cccs3)c12	Pf growth 48h inconclusive (no result: Pf growth 96h)
Cc1cc(NC(=O)c2ccc(C)o2)no1	Pf growth 96h inconclusive
COc1ccc2nc3c(nc2c1)CCCC3	Cycloheximide cs 33.2
COc1ccc(C(=O)N2CCCC(C(N)=O)C2)cc1S(=O)(=O)N1CCOCC1 (stereo not given)	none (no result: Cycloheximide cs, Shiga toxin inh, NS1 inh)
CC1CCCCC1NC(=O)CSc1nnc(-c2ccccc2)n1N (stereo not given)	none
C/C(=N\NC(=O)c1cc(Br)ccc1O)c1cccs1	Cycloheximide cs 37, Shiga toxin inh 126 (no result: NS1 inh)
Cc1ccc(NC(=O)CSCC(=O)N2CCCc3ccccc32)cc1	none (no result: Cycloheximide cs, Shiga toxin inh, NS1 inh)
COc1cccc(NC(=O)n2nc(N)cc2-c2ccc(Cl)cc2)c1	none
COCCn1c(=NC(=O)c2nc3ccccc3s2)sc2cc(S(C)(=O)=O)ccc21	Pf growth 96h inconclusive
CCCCC(=O)Nc1nc(C)c(-c2csc(Nc3cc(Cl)ccc3OC)n2)s1	Pf growth 96h 4.65µM, NS1 inh inconclusive, Pf growth 48h 8.28µM
Cc1cc(C)c(N=Cc2c(O)[nH]c(=O)[nH]c2=O)c(C)c1	Pf growth 96h 3.3µM
Cc1cccn2c(CN[C@H]3CCCCNC3=O)c(C(=O)N3CCOCC3)nc12	Pf growth 96h 9.3µM
Cc1ccc(NC2=C(Cl)C(=O)OC2OC(C)C)cc1 (stereo not given)	Pf growth 96h 13µM (no result: NS1 inh)
CCCCn1nnc(NC(=S)NC(=O)c2ccc(-c3cccc(Cl)c3Cl)o2)n1	none
O=C(COc1ccccc1)Nc1ccccc1N1CCN(c2ccccc2)CC1	Pf growth 96h 2.94µM, Pf growth 48h inconclusive
O=C(CSc1ccc(F)cc1)Nc1nnc(-c2ccco2)o1	Pf growth 96h inconclusive (no result: Cycloheximide cs, Shiga toxin inh, NS1 inh)
O=C(NNC(=O)c1ccc(-c2ccccc2)cc1)Nc1ccc(F)cc1F	none
NC(=O)c1ccccc1N1CCCCC1	none
COc1cc(N/N=C(\C)c2ccc(O)c(C)c2)nc(-c2ccccc2)n1	Pf growth 96h inconclusive, Pf growth 48h inconclusive
Cc1nc(SCC(=O)Nc2nnc(C(C)C)s2)n[nH]1	none
CC1(C)Cc2nc3sc4c(=O)n(CC(=O)NCc5ccco5)cnc4c3cc2CO1	Cycloheximide cs 26, Shiga toxin inh 69
O=C(Cn1nnc2ccccc21)OCC(=O)c1ccccc1	Pf growth 96h 4.1µM
O=C(NCc1ccc2[nH]c3c(c2c1)CCCC3)c1ccc(S(=O)(=O)N2CCOCC2)cc1	Pf growth 96h inconclusive, NS1 inh inconclusive, Pf growth 48h inconclusive
Oc1ccc(/C=N/Nc2cccc(Cl)n2)c(O)c1	Cycloheximide cs 41.6, Shiga toxin inh 46.5
Cc1ccccc1OCc1nnc(SCc2cc(=O)[nH]c3ccccc23)n1-c1ccccc1	Pf growth 96h inconclusive, Pf growth 48h inconclusive
COc1ccc(Cl)cc1NC(=O)CN(C)CC(=O)Nc1ccccc1C(F)(F)F	Pf growth 96h inconclusive (no result: NS1 inh)
OCCNCCSc1nc(C2CCCCC2)n(-c2ccccc2Cl)n1	Pf growth 96h inconclusive, Pf growth 48h inconclusive
O=C(C[n+]1cccc2ccccc21)c1ccc(Cl)cc1	none (no result: Pf growth 48h)
COc1ccc(NC(=O)CCc2nnc3ccc(N4CCC(C)CC4)nn23)cc1OC	Pf growth 96h 4.1µM
Cc1ccc2[nH]c(=O)c(CN(CC3CCCO3)C(=S)Nc3ccccc3)cc2c1 (stereo not given)	Pf growth 48h inconclusive
CC1CC(C)CN(S(=O)(=O)c2ccc(NC(=O)c3ccc(=O)[nH]c3)cc2)C1 (stereo not given)	Pf growth 96h inconclusive (no result: Cycloheximide cs, Shiga toxin inh, NS1 inh)
CC1CCc2onc(C(=O)NCc3ccco3)c2C1 (stereo not given)	Cycloheximide cs 38, Pf growth 96h inconclusive, Shiga toxin inh 85 (no result: NS1 inh)
Cc1ccc2[nH]c(C(=O)N3CCOCC3)cc2c1	Cycloheximide cs active
O=C(CCNC(=O)c1ccc(Cl)cc1)Nc1ccc(F)cc1F	none
CC(C)C[C@H](NC(=O)c1[nH]cnc1C(=O)Nc1ccccc1)C(=O)OC(C)(C)C	Pf growth 96h inconclusive, Pf growth 48h 13µM
